# “And” between values parts separate entries of the source, which are not always exact repeats. Equal entries are not always repeated. A structure can be active in one record and inactive in another. The source made the active and inactive calls. The calls were made as follows: active = hit-call score of the fitted dose curve at least 0.9, where 1 is the maximum; inactive = score below 0.9.
# Read-out: Interferon-gamma inducible Protein 10 (IP10), CXCL10 (gene 3627)
# Experiment: BSK_KF3CT_IP10: BioMAP Diversity Plus: KF3CT Assay for Interferon-gamma inducible Protein 10 (IP10) Biomarker Activity (AID 2283068)
# Conditions: primary human keratinocytes with fibroblasts; actives raise or lower the signal
# Description: BSK_KF3CT is a cell-based, multiplexed-readout assay that uses keratinocytes and foreskin fibroblasts, a human skin primary cell co-culture, with measurements taken at 24 hours after chemical dosing in a 96-well plate.BSK_KF3CT_IP10 is an assay component measured in the BSK_KF3CT assay. It measures IP-10 antibody related to regulation of gene expression using ELISA technology.Data from the assay component BSK_KF3CT_IP10 was analyzed into 1 assay endpoint. This assay endpoint, BSK_KF3CT_IP10, was analyzed with bidirectional fitting relative to DMSO as the negative control and baseline of activity. Using a type of binding reporter, gain or loss-of-signal activity can be used to understand changes in the signaling as they relate to the gene CXCL10. Furthermore, this assay endpoint can be referred to as a primary readout, because this assay has produced multiple assay endpoints where this one serves a signaling function. To generalize the intended target to other relatable targets, this assay endpoint is annotated to the cytokine intended target family, where the subfamily is chemotactic factor.
# The levels of cell surface (or secreted, indicated by the prefix "s") biomarker endpoints were measured by ELISA. Overt cytotoxicity to cells in confluent adherent cultures (all systems other than the BT system) was assessed by measuring total protein levels using sulforhodamine B (SRB) staining in parallel cultures at the time of biomarker measurements, indicated as SRB endpoints. For proliferation assays for adherent cell types, individual cell types are cultured at sub-confluence and relative cell numbers quantified by SRB staining at time points optimized for each system (48 h: 3C and CASM3C systems; 72 h: BT and HDF3CGF systems; 96 h: SAg system). SRB was performed by staining cells with 0.1% SRB after fixation with 10% TCA and reading wells at 560 nm.Viability and proliferation of PBMC (T cells) was quantified by Alamar Blue reduction for the SAg and BT systems. For PBMC viability (referred to as PBMC Cytotoxicity within the assay endpoint names), cells were plated (75,000/well in a 96-well plate) and then chemical samples added for 1 h before addition of activators, SEB and TSST-1 (20 ng/mL final concentration each). Cells were incubated for 90 h. Then, Alamar Blue (20 uL/well) (Invitrogen, Cat DAL1100) was added for 6 h, and the plates were read with a fluorescence microplate reader at 546/580 nm (excitation/emission). For PBMC proliferation, cells were plated and activated as above but incubated for only 16 h prior to addition of Alamar Blue. Plates were read after 6 h.
SMILES,outcome,AC50
O=C(O)C(F)(OC(F)(F)C(F)(OC(F)(F)C(F)(OC(F)(F)C(F)(F)C(F)(F)F)C(F)(F)F)C(F)(F)F)C(F)(F)F (stereo not given),inactive,–
C=CC(=O)OCC(F)(F)C(F)(F)C(F)(F)C(F)(F)C(F)(F)C(F)(F)C(F)(F)F,inactive,–
O=C(O)C(F)(OC(F)(F)C(F)(OC(F)(F)C(F)(F)C(F)(F)F)C(F)(F)F)C(F)(F)F (stereo not given),inactive,–
CO[Si](OC)(c1ccccc1)c1ccccc1,inactive,–
CCO[Si](CCC(F)(F)C(F)(F)C(F)(F)C(F)(F)C(F)(F)C(F)(F)F)(OCC)OCC,inactive,–
OCC(F)(F)C(F)(F)C(F)(F)C(F)F,inactive,–
CCCCCCOC(=O)c1ccccc1O,inactive,–
FC(F)(F)C(F)(F)C(F)(F)C(F)(F)C(F)(F)C(F)(F)C(F)(F)C(F)(F)CCS,inactive,–
CCc1c(Br)c(Br)c(Br)c(Br)c1Br,inactive,–
FC(F)(F)C(F)(F)C(F)(F)C(F)(F)C(F)(F)C(F)(F)CC1CO1 (stereo not given),inactive,–
Cc1ccc(S(=O)(=O)OCC(F)(F)C(F)(F)C(F)(F)C(F)(F)C(F)(F)C(F)F)cc1,inactive,–
CCCCOCCOCCOC(=O)CCCCC(=O)OCCOCCOCCCC,inactive,–
CCCCC(CC)COP(=O)(O)OCC(CC)CCCC (stereo not given),–,26.5 µM (active) and 27.2 µM (active)
C=CC(F)(F)C(F)(F)C(F)(F)C(F)(F)C(F)(F)C(F)(F)C(F)(F)C(F)(F)C=C,inactive,–
CC(CCl)OP(=O)(OC(C)CCl)OC(C)CCl (stereo not given),inactive,–
O=C(O)C(F)(F)C(F)(F)OC(F)(F)F,inactive,–
NC(=O)C(F)(F)C(F)(F)C(F)(F)C(F)(F)F,inactive,–
O=S(=O)(OCCOC(F)(F)F)C(F)(F)F,inactive,–
FC(F)(F)C(F)(F)CNCC(F)(F)C(F)(F)F,inactive,–

SMILES,outcome,AC50
O=C(O)C(F)(F)C(F)(F)F,inactive,–
C=CC(F)(F)C(F)(F)C(F)(F)C(F)(F)C(F)(F)C(F)(F)C(F)(F)C(F)(F)F,inactive,–
CS(C)(=O)=O,inactive,–
CCCCCCCCCCCCCCCC[N+](C)(C)Cc1ccccc1,–,3.64 µM (active)
FC1CC(F)(F)C(F)(F)C1(F)F (stereo not given),inactive,–
CCCCCCCCC(F)(F)C(F)(F)C(F)(F)C(F)(F)C(F)(F)C(F)(F)F,inactive,–
FC(F)(F)C(F)(F)C(F)(F)C(F)(F)CCI,inactive,–
C=C(C)C(=O)OCC(F)(F)C(F)(F)C(F)(F)C(F)(F)C(F)(F)C(F)(F)C(F)(F)F,inactive,–
OCC(F)(F)C(F)(F)C(F)(F)C(F)(F)C(F)(F)C(F)F,inactive,–
OCCCC(F)(F)C(F)(F)C(F)(F)C(F)(F)C(F)(F)C(F)(F)C(F)(F)F,–,23.9 µM (active) and 49.7 µM (active)
O=C(Cl)C(F)(F)C(F)(F)C(F)(F)C(F)(F)C(F)(F)C(F)(F)C(F)(F)C(F)(F)F,inactive,20.3 µM (active) and 30 µM (active)
OCC(F)(F)C(F)(F)C(F)(F)C(F)(F)C(F)(F)C(F)(F)F,inactive,–
O=P(O)(O)OCCC(F)(F)C(F)(F)C(F)(F)C(F)(F)C(F)(F)C(F)(F)F,inactive,–
COC(=O)CCC(F)(F)C(F)(F)C(F)(F)C(F)(F)F,inactive,–
CCCCCCCOC(=O)c1ccccc1C(=O)OCCCCCCC,inactive,–
CCCCNc1ccccc1,inactive,–
C=CC(=O)OCC(F)(F)C(F)(F)C(F)(F)C(F)(F)COC(=O)C=C,–,19.3 µM (active) and 20.9 µM (active)
Nc1ccc([N+](=O)[O-])cc1O,inactive,–
O=C(O)C(F)(F)C(F)(F)C(F)(F)C(F)(F)C(F)(F)C(F)(F)C(F)(F)C(F)(F)C(F)(F)C(F)(F)C(F)(F)C(F)(F)F,inactive,22.5 µM (active)
